The full ranking holds about 68,000 sequences; the median of “fluorescence intensity (a.u.)” is about 9,100, and the highest 2% start at about 16,000. Many of the other results were omitted from the sample, so the highest values are more common in it than they were.
Molecular target: OsWRKY34 (Oryza sativa, UniProt Q0JBA9 1-250)
Test: protein-binding microarray (RPBM); PBS, 2% BSA, 51.3 ng/ul salmon testes DNA, 50 uM zinc acetate, 200 nM TF, 25 C, 1 h; high values mean tight binding
Conditions: protein: recombinant; tags: N-terminal polyhistidine and DsRed monomer fusion (pET32a); label: CyDye5-dUTP incorporated in the synthesized complementary strand; 3' TTTTT single-stranded linker to array surface; dsDNA, one strand shown
How it was run: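 Per-feature fluorescence intensity (arbitrary units), read on an Axon 4000B scanner, is the binding signal. Transcription factors carrying an N-terminal polyhistidine tag and DsRed fusion were expressed in E. coli BL21-CodonPlus and purified on Ni–NTA. A custom Agilent array, made double-stranded by primer extension with Cy5-dUTP and blocked with 2% BSA, was incubated with 200 nM protein in PBS, 2% BSA, salmon testes DNA and 50 µM zinc acetate at 25 °C for 1 h and then washed.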

Sequence of OsWRKY34 (Q0JBA9 entry or part of it): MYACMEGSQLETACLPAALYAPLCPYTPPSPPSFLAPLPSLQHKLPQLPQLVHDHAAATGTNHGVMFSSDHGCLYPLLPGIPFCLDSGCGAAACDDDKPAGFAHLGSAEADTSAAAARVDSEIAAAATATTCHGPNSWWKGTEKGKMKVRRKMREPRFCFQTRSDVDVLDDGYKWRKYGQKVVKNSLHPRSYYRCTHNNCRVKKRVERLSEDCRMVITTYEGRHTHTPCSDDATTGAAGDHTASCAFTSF

Sequence	binding signal
CTCCTGCTTCTCTGTTCTTTCCATTCTCCTCCTTTTTTTCCGGAGTCACCTAGTGCAG	14600 fluorescence intensity (a.u.)
TTAATACTTACTACTTGTCTGCTTTGAGTTTTTTGTTTAACGGAGTCACCTAGTGCAG	9060 fluorescence intensity (a.u.)
TGGGTCTCTTGGGGTCGGTGGGGCGGTCGTCGTCCGTGCCCGGAGTCACCTAGTGCAG	11400 fluorescence intensity (a.u.)
GAACACGATGACATCGGATCGGGTCGGTTTCTCTCTTGCTCGGAGTCACCTAGTGCAG	9010 fluorescence intensity (a.u.)
CCACCATGGTCTCGCTCATTCTGTTTGCTTCACCTACTCTCGGAGTCACCTAGTGCAG	14500 fluorescence intensity (a.u.)
CAGCCACCTCTCCATCTTCTGTCCGTTCACCTCTCCGTAACGGAGTCACCTAGTGCAG	12600 fluorescence intensity (a.u.)
CGCTCATCTATTTCTTTGTAGTACAACGCAGGCGCTCACACGGAGTCACCTAGTGCAG	8090 fluorescence intensity (a.u.)
TCCTGTCCAGTCTCCACTCGCAAACCCTTCTCGCCGCCATCGGAGTCACCTAGTGCAG	10400 fluorescence intensity (a.u.)
TGCTTGTGGTTTGTATGGAGTTTGGGTGAAGTGTCACGTACGGAGTCACCTAGTGCAG	9660 fluorescence intensity (a.u.)
CCTCGCCGAAGCCTCTCTACCTCTGTGTGTCTCTCTCTCCCGGAGTCACCTAGTGCAG	8120 fluorescence intensity (a.u.)
ACTGAGTACTGTTCGGTTGGGTCTGGCATCGGATGTTTCCCGGAGTCACCTAGTGCAG	8340 fluorescence intensity (a.u.)
TTTTGCTTTGGTTGGTTTGCTCGTTTTTTTTTTCTTTTCTCGGAGTCACCTAGTGCAG	19600 fluorescence intensity (a.u.)
AATAGATCACCACATTCAATGCAGTTCTTCCGATTAAATTCGGAGTCACCTAGTGCAG	9730 fluorescence intensity (a.u.)
AGTTTTAAGGAGGGAGTTGATGGTGGGATTGGTCATGGGACGGAGTCACCTAGTGCAG	8620 fluorescence intensity (a.u.)
TTTAATATATAACACCGTTGACTTTTTATCAAACGTTTGACGGAGTCACCTAGTGCAG	23400 fluorescence intensity (a.u.)
ATGCTGAATTGGGTTGGGCTGGGGAGGAATTATAGACTATCGGAGTCACCTAGTGCAG	17500 fluorescence intensity (a.u.)
TTAACTGCAACCATAAGTTTCTGCGCCTAACTTTGATCGTCGGAGTCACCTAGTGCAG	8850 fluorescence intensity (a.u.)
TGCGTTGACTTTATCTTCAAATTAATTATGTGCTAATAGGCGGAGTCACCTAGTGCAG	22300 fluorescence intensity (a.u.)
GCTCAGCCGCCGTCGCCAGTCCAACCTCCGCCACCGCGGCCGGAGTCACCTAGTGCAG	8640 fluorescence intensity (a.u.)
GTCGATGTGTCTTTTGTGTGTAGTTCTTGTAATTGTTGTGCGGAGTCACCTAGTGCAG	8220 fluorescence intensity (a.u.)

Sequence	binding signal
TTATAACATGTCATTAATAAAGGGCATTATGCAACTAATACGGAGTCACCTAGTGCAG	64200 fluorescence intensity (a.u.)
TGTATCTCAAATTCTTTCAGTTGGTTTTGTGCTCTTTTTACGGAGTCACCTAGTGCAG	8920 fluorescence intensity (a.u.)
ACTTGTATTCTTCCTCGTCTTCCTCTTCTGTATTTCTGGTCGGAGTCACCTAGTGCAG	8140 fluorescence intensity (a.u.)
CAGCAGCGGCGGCGGCGGCGGCGGCGGGGTGGTGGAACCTCGGAGTCACCTAGTGCAG	9080 fluorescence intensity (a.u.)
ATTTTCCTTGTTTTGATGTTTTCTGGTTGGGGAAGGGTTACGGAGTCACCTAGTGCAG	24600 fluorescence intensity (a.u.)
GGTGGGTTTCGTGGTACGGCTCGCTCTCGTGGTGGGGAATCGGAGTCACCTAGTGCAG	19700 fluorescence intensity (a.u.)
ATAAAATAGTTGACTGGCTATCTTCTACTCCACTTGGTATCGGAGTCACCTAGTGCAG	8860 fluorescence intensity (a.u.)
CTTTCTGATCACCAACTCCGCTCCTTTTAATCGCAACTACCGGAGTCACCTAGTGCAG	9660 fluorescence intensity (a.u.)
GCGGTGGAGGGCCGGCGGAGAGGGGAGCAGCGGTGGAGGGCGGAGTCACCTAGTGCAG	11000 fluorescence intensity (a.u.)
CTGGATTGATTGGGAGTGTTGGGTTTCGGGCTAGATCTGGCGGAGTCACCTAGTGCAG	9850 fluorescence intensity (a.u.)
GTGATAGAAAAGTTGTGTGTGTATGAAATGTTTGATGCGACGGAGTCACCTAGTGCAG	8750 fluorescence intensity (a.u.)
ACGAACGGTCAAACATGTGCTAAAAAGTCAACGGTGTCAACGGAGTCACCTAGTGCAG	15900 fluorescence intensity (a.u.)
TTCGTTTCTGGCTTTTTCGTCGTGTTCCGATTTCAATCTCCGGAGTCACCTAGTGCAG	12700 fluorescence intensity (a.u.)
TTGACACCGTTGACTTTTTAGCACATGTTTGACCGTTCGTCGGAGTCACCTAGTGCAG	35800 fluorescence intensity (a.u.)
TGCCTAACAATTCTTTTTATTCGCGACGTCAATATACTACCGGAGTCACCTAGTGCAG	9730 fluorescence intensity (a.u.)
ATTCAGTGGATCCTGCTGCTCAAACTTTGCTGACTGAATTCGGAGTCACCTAGTGCAG	8820 fluorescence intensity (a.u.)
GTTGGGGAGCGCGGCGGGGCGTCGGAGGAGTTGACAGGAGCGGAGTCACCTAGTGCAG	8910 fluorescence intensity (a.u.)
CCTTTTTGTTGGTCTCTGTTCTTGGGTTGGGTTTTCAGTCCGGAGTCACCTAGTGCAG	20800 fluorescence intensity (a.u.)
GGTGGAGGCGGGCGCGGTGGAGGCGGGGAGGAAGGGGAGCCGGAGTCACCTAGTGCAG	15100 fluorescence intensity (a.u.)
TGAACACACGCACGCAAACCCTACCTCCATGAGTATCTTCCGGAGTCACCTAGTGCAG	10500 fluorescence intensity (a.u.)

Sequence	binding signal
CTATCGATATAATCTCTAAGTGAGTTTTTTGTATTTTTTTCGGAGTCACCTAGTGCAG	8020 fluorescence intensity (a.u.)
ATAGGTAGATTGTTGGTGATGCTCTAAGGGTGGGTTTTGACGGAGTCACCTAGTGCAG	13400 fluorescence intensity (a.u.)
GGGTTTGGGTTTTTAGGTTTGGGGAGTTGGGCTGTGTTTACGGAGTCACCTAGTGCAG	22100 fluorescence intensity (a.u.)
GACTCGGCGGCCTCTGCTCCTCCGCTCGTTCCTCTCCCGACGGAGTCACCTAGTGCAG	11100 fluorescence intensity (a.u.)
GTGGCGGCGGAGGAGGTGGGATGGGGATTTGATGATGGCCCGGAGTCACCTAGTGCAG	8320 fluorescence intensity (a.u.)
TTTCTCACATGTTTGACCATTCGTCTTATTCAAAAATTTTCGGAGTCACCTAGTGCAG	12800 fluorescence intensity (a.u.)
CATTTAGTTTGGGATGGGGTGGTTGATCCGATTTTTTCTGCGGAGTCACCTAGTGCAG	14700 fluorescence intensity (a.u.)
TTTTTTTTCTGTTAGTACTGTTTTTGGTCCAAACATCTTTCGGAGTCACCTAGTGCAG	8180 fluorescence intensity (a.u.)
CGTCTCTTTTATCCTTCTTTTTTTTCCCATTTTTCTTTTTCGGAGTCACCTAGTGCAG	11900 fluorescence intensity (a.u.)
GGTGTTGGGTGTTTGTTCGTTGGTTCCGCTGCTGCTGTTGCGGAGTCACCTAGTGCAG	8180 fluorescence intensity (a.u.)
ATCTCTGATCCGTCCAGTTGACCCAAAGCTAGAGTCTTTCCGGAGTCACCTAGTGCAG	10700 fluorescence intensity (a.u.)
GGAGGGTTAGATCACCAGGGGCGGGTTGATGCAAAAAATTCGGAGTCACCTAGTGCAG	17000 fluorescence intensity (a.u.)
CCGCGGGTGGGGAGATTTGACCGGCGTTGACTCCGGGATGCGGAGTCACCTAGTGCAG	14300 fluorescence intensity (a.u.)
TTATACCACCGGATGCTGACACCATTCATCCGCTCTTCCTCGGAGTCACCTAGTGCAG	10700 fluorescence intensity (a.u.)
CAGGTCATTTTGGTGTGTGCTTTGCGGTATTAACTCGTGCCGGAGTCACCTAGTGCAG	8700 fluorescence intensity (a.u.)
AACATTGATGAGAATTGAAATCATTTCGTTGCTCTAATCTCGGAGTCACCTAGTGCAG	8340 fluorescence intensity (a.u.)
TGTCTAGCTGCTCCGACCAGTCAACCGTTGAACGTTGACTCGGAGTCACCTAGTGCAG	14700 fluorescence intensity (a.u.)
TAATATTTCTTGCGGTGGGTTGGATTGATATCGATTGTTTCGGAGTCACCTAGTGCAG	17600 fluorescence intensity (a.u.)
GGTAGACGGCGTCGTACCCGTCCTCCTCGCCGGACCGCATCGGAGTCACCTAGTGCAG	8840 fluorescence intensity (a.u.)
TCCATCATCGTCGTCTCTGTGTGTGTCTGTGTGTGTGTGTCGGAGTCACCTAGTGCAG	17900 fluorescence intensity (a.u.)
